# PubChem BioAssay (EPA / NIEHS)
# Results filed as inconclusive are left out. Calls of active or inactive are those of the source. How the source made its calls: active means hit-call score of the fitted dose curve at least 0.9, where 1 is the maximum; inconclusive means response in the unintended direction; inactive means score below 0.9.
# Experiments:
# [1] = read-out: Cytochrome P450 3A4 (Homo sapiens) (UniProt P08684); test: CLD_CYP3A4_24hr: CellzDirect (CLD) Gene Expression Assay for xenobiotic metabolism (CYP3A4) at 24 hours (AID 2283689)
# How it was run: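 Primary human hepatocytes from two donors dosed daily with fresh compound for two days, 0.2% DMSO vehicle. CYP3A4 mRNA at 24 hr by qNPA chemiluminescence; gain-of-signal fit versus DMSO, cytotoxicity flagged by morphology.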
# [2] = read-out: organic anion transporter (SLCO1B1), SLCO1B1 (gene 10599); test: CLD_SLCO1B1_24hr: CellzDirect (CLD) Gene Expression Assay for organic anion transporter (SLCO1B1) at 24 hours (AID 2283690)
# How it was run: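 Primary human hepatocytes (two donor preparations) dosed daily for two days with chemicals at multiple concentrations, 0.2% DMSO vehicle. SLCO1B1 mRNA at 24 h measured by qNPA chemiluminescence; induction fitted relative to DMSO.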
# [3] = read-out: HMG-CoA synthase (HMGCS2), HMGCS2 (gene 3158); test: CLD_HMGCS2_24hr: CellzDirect (CLD) Gene Expression Assay for HMG-CoA synthase (HMGCS2) at 24 hours (AID 2283691)
# How it was run: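 Primary human hepatocytes from two donor preparations, dosed daily with fresh solutions; vehicle 0.2% DMSO, 24 h harvest. HMGCS2 mRNA quantified by qNPA with S1 nuclease digestion and chemiluminescence; gain fitted versus DMSO, cytotoxicity annotated by morphology.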
# [4] = read-out: Cytochrome P450 3A4 (Homo sapiens) (UniProt P08684); test: CLD_CYP3A4_48hr: CellzDirect (CLD) Gene Expression Assay for xenobiotic metabolism (CYP3A4) at 48 hours (AID 2283698)
# How it was run: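 Primary human hepatocytes from two donor preparations dosed daily for two days with multiple chemical concentrations, 0.2% DMSO vehicle. CYP3A4 mRNA at 48 h by quantitative nuclease protection assay, chemiluminescence, positive fit versus DMSO; cytotoxicity flagged morphologically.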
# [5] = read-out: sulfotransferase (SULT2A), SULT2A1 (gene 6822); test: CLD_SULT2A_24hr: CellzDirect (CLD) Gene Expression Assay for sulfotransferase (SULT2A) at 24 hours (AID 2283694);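 on AC50: potency for increased SULT2A1 mRNA level as induction over DMSO baseline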
# How it was run: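 Primary human hepatocytes from two donor preparations were dosed daily with fresh solutions, vehicle 0.2% DMSO. At 24 h, lysates went to quantitative nuclease protection (qNPA) with S1 digestion and chemiluminescent readout. Cytotoxicity was annotated from phase-contrast morphology.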
# [6] = read-out: ABC Transporter (ABCB11), ABCB11 (gene 8647); test: CLD_ABCB11_48hr: CellzDirect (CLD) Gene Expression Assay for ABC Transporter (ABCB11) at 48 hours (AID 2283697)
# How it was run: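 Primary human hepatocytes from two donor preparations dosed daily for two days at multiple concentrations; 0.2% DMSO vehicle. ABCB11 mRNA at 48 h by quantitative nuclease protection assay, chemiluminescence; fitted for induction versus DMSO.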
# [7] = read-out: ABC Transporter (ABCB1), ABCB1 (gene 5243); test: CLD_ABCB1_48hr: CellzDirect (CLD) Gene Expression Assay for ABC Transporter (ABCB1) at 48 hours (AID 2283695)
# How it was run: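 Primary human hepatocytes from two donor preparations dosed daily on two consecutive days with 0.2% DMSO vehicle. Harvest at 48 h. ABCB1 mRNA quantified by qNPA with chemiluminescence and fitted for gain of signal versus DMSO.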
# [8] = read-out: glucuronosyltransferase (UGT1A1), UGT1A1 (gene 54658); test: CLD_UGT1A1_24hr: CellzDirect (CLD) Gene Expression Assay for glucuronosyltransferase (UGT1A1) at 24 hours (AID 2283696)
# How it was run: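 Primary human hepatocytes from two donor preparations were dosed (0.2% DMSO vehicle) and harvested at 24 h; UGT1A1 mRNA induction was quantified by chemiluminescent qNPA, fitted as gain relative to DMSO.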
# [9] = read-out: alkyl and aryl transferase (GSTA2), GSTA2 (gene 2939); test: CLD_GSTA2_24hr: CellzDirect (CLD) Gene Expression Assay for alkyl and aryl transferase (GSTA2) at 24 hours (AID 2283693)
# How it was run: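 Primary human hepatocytes (two donor preparations) dosed daily for two days with chemicals at multiple concentrations (vehicle 0.2% DMSO); GSTA2 mRNA at 24 h measured by qNPA chemiluminescence, gain-of-signal versus DMSO.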
# Cytochrome P450 3A4 (Homo sapiens), sequence (P08684 whole entry, looked up): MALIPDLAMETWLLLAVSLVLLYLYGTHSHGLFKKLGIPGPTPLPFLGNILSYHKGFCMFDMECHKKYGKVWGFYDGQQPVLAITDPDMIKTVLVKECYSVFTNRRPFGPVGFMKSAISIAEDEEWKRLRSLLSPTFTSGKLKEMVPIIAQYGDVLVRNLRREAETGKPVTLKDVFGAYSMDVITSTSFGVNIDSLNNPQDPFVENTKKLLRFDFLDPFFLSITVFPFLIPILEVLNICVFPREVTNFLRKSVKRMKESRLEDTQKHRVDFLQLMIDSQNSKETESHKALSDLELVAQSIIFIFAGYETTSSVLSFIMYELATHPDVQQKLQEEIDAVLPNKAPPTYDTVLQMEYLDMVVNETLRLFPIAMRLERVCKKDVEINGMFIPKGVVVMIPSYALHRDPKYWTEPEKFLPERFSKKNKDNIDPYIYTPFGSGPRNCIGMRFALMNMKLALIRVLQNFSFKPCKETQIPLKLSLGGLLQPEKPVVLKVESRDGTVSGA
smiles,measurement,setting,value
CSC(=O)c1c(C(F)F)nc(C(F)(F)F)c(C(=O)SC)c1CC(C)C,AC50,[1],2.07 µM (active)
same,outcome,[2],inactive
same,outcome,[3],inactive
same,AC50,[4],0.645 µM (active)
CCOC(=O)C(C)OC(=O)c1cc(Oc2ccc(C(F)(F)F)cc2Cl)ccc1[N+](=O)[O-] (centres undefined),AC50,[1],3.19 µM (active)
same,AC50,[3],0.31 µM (active)
same,AC50,[5],3.51 µM (active)
same,AC50,[4],5.01 µM (active)
Clc1nc(Cl)nc(Nc2ccccc2Cl)n1,outcome,[1],inactive
same,outcome,[2],inactive
same,outcome,[6],inactive
same,outcome,[4],inactive
CO/N=C(/C1=NOCCO1)c1ccccc1Oc1ncnc(Oc2ccccc2Cl)c1F,outcome,[1],inactive
same,outcome,[2],inactive
same,outcome,[7],inactive
same,outcome,[6],inactive
same,outcome,[4],inactive
CC(C)N1C(=O)N(c2ccccc2)CSC1=NC(C)(C)C,AC50,[1],20 µM (active)
same,outcome,[2],inactive
same,outcome,[5],inactive
same,AC50,[4],8.18 µM (active)
CCCCC(C#N)(Cn1cncn1)c1ccc(Cl)cc1 (centres undefined),AC50,[1],9.54 µM (active)
same,outcome,[2],inactive
same,outcome,[8],inactive
same,AC50,[4],20 µM (active)
CCCCOCN(C(=O)CCl)c1c(CC)cccc1CC,outcome,[1],inactive
same,AC50,[4],3.57 µM (active)
CC(C)Nc1nc(Cl)nc(NC(C)C)n1,AC50,[1],6.2 µM (active)
same,AC50,[8],4.11 µM (active)
same,AC50,[4],3.54 µM (active)
Cn1c(-c2ccccc2)cc(-c2ccccc2)[n+]1C,outcome,[1],inactive
same,outcome,[7],inactive
CCOP(=S)(OCC)Oc1nc(Cl)n(C(C)C)n1,AC50,[1],0.677 µM (active)
same,AC50,[4],2.52 µM (active)
COC(=O)NC(=S)Nc1ccccc1NC(=S)NC(=O)OC,AC50,[1],3.97 µM (active)
same,outcome,[5],inactive
same,outcome,[6],inactive
same,AC50,[4],3.45 µM (active)
COc1cc(Cl)c(OC)cc1Cl,outcome,[1],inactive
same,outcome,[4],inactive
CC(C)C1(C)N=C(c2ncccc2C(=O)O)NC1=O (centres undefined),outcome,[6],inactive
same,outcome,[4],inactive
Cc1cc(C)nc(Nc2ccccc2)n1,AC50,[1],1.78 µM (active)
same,outcome,[4],inactive
O=P(O)(O)CCCl,outcome,[1],inactive
same,outcome,[6],inactive
Nc1cnn(-c2ccccc2)c(=O)c1Cl,outcome,[8],inactive
same,outcome,[4],inactive
COC(=O)c1c(C(F)F)nc(C(F)(F)F)c(C2=NCCS2)c1CC(C)C,outcome,[1],inactive
same,outcome,[8],inactive
same,AC50,[4],1.9 µM (active)
CCC(C)n1c(=O)[nH]c(C)c(Br)c1=O (centres undefined),outcome,[1],inactive
same,outcome,[4],inactive
CC(C)NC(=O)N1CC(=O)N(c2cc(Cl)cc(Cl)c2)C1=O,AC50,[1],9.31 µM (active)
same,AC50,[4],13.5 µM (active)
CCN(CC)C(=O)C(C)Oc1cccc2ccccc12 (centres undefined),outcome,[1],inactive
same,outcome,[8],inactive
same,AC50,[4],3.72 µM (active)
O=C(Nc1ccccc1-c1ccc(Cl)cc1)c1cccnc1Cl,outcome,[5],inactive
same,outcome,[8],inactive
C=CCOC(=O)C(C)(C)OC(=O)c1cc(-n2c(=O)cc(C(F)(F)F)n(C)c2=O)ccc1Cl,AC50,[1],0.47 µM (active)
same,AC50,[4],2.79 µM (active)
Cc1ccc(N=CN(C)C=Nc2ccc(C)cc2C)c(C)c1,outcome,[2],inactive
CCN(CC)c1nc(C)cc(OP(=S)(OC)OC)n1,AC50,[1],3.81 µM (active)
same,outcome,[5],inactive
same,outcome,[8],inactive
same,AC50,[4],3.58 µM (active)
N#Cc1c[nH]cc1-c1cccc2c1OC(F)(F)O2,AC50,[1],4.26 µM (active)
same,outcome,[8],inactive
same,outcome,[4],inactive
COc1ccc(-c2ccccc2)cc1NNC(=O)OC(C)C,outcome,[1],inactive
same,outcome,[6],inactive
same,outcome,[4],inactive
COc1cc(OC)nc(NC(=O)NS(=O)(=O)c2ncccc2OCC(F)(F)F)n1,outcome,[1],inactive
same,outcome,[5],inactive
same,outcome,[6],inactive
same,AC50,[4],20 µM (active)
CCSC(=O)N1CCCCCC1,AC50,[1],0.0865 µM (active)
same,outcome,[8],inactive
same,AC50,[4],3.97 µM (active)
COCC(=O)N(c1c(C)cccc1C)C(C)C(=O)OC (centres undefined),outcome,[2],inactive
same,outcome,[5],inactive
COP(=S)(OC)SCn1nnc2ccccc2c1=O,AC50,[1],20 µM (active)
same,outcome,[6],inactive
same,AC50,[4],12.8 µM (active)
CCOc1cc(C(C)(C)C)ccc1C1COC(c2c(F)cccc2F)=N1 (centres undefined),AC50,[1],1.9 µM (active)
same,outcome,[5],inactive
same,AC50,[4],1.9 µM (active)
CCNC(=O)NC(=O)C(C#N)=NOC,outcome,[2],inactive
same,outcome,[3],inactive
same,outcome,[6],inactive
same,outcome,[4],inactive
CNC(=O)Oc1cccc2ccccc12,outcome,[4],inactive
CCOc1nc(C(Cl)(Cl)Cl)ns1,outcome,[1],inactive
same,outcome,[8],inactive
same,outcome,[6],inactive
same,outcome,[4],inactive
C=C(C)CN(CC)c1c([N+](=O)[O-])cc(C(F)(F)F)cc1[N+](=O)[O-],AC50,[1],5.33 µM (active)
same,outcome,[6],inactive
same,AC50,[4],3.97 µM (active)
CC(C)(C)C(=O)C(Oc1ccc(Cl)cc1)n1cncn1 (centres undefined),AC50,[1],1.63 µM (active)
same,outcome,[5],inactive
same,AC50,[4],1.5 µM (active)
CC(C)Oc1cccc(NC(=O)c2ccccc2C(F)(F)F)c1,outcome,[2],inactive
COC(=O)N(C(=O)N1CO[C@@]2(C(=O)OC)Cc3cc(Cl)ccc3C2=N1)c1ccc(OC(F)(F)F)cc1,AC50,[1],6.53 µM (active)
same,AC50,[4],5.15 µM (active)
CCNP(=S)(OC)O/C(C)=C/C(=O)OC(C)C (centres undefined),AC50,[1],1.94 µM (active)
same,AC50,[8],1.7 µM (active)
same,AC50,[4],0.654 µM (active)
O=C1C2CC=CCC2C(=O)N1SC(Cl)(Cl)Cl (centres undefined),outcome,[2],inactive
same,outcome,[9],inactive
same,outcome,[6],inactive
COCC(C)N(C(=O)CCl)c1c(C)csc1C (centres undefined),outcome,[2],inactive
same,outcome,[6],inactive
